# Screening results: PubChem BioAssay, The Scripps Research Institute Molecular Screening Center
# The list is not random: actives were taken first. Their share in the collection is about 2.9%.
# EBNA-1 inh = EBNA-1 DNA-binding inhibitors, primary screen, biochemical, fluorescence polarization; inhibition, % at 14.8 µM; hit rate 0.34% among 300,000; in the data active = inhibition above about 28%
# PAFAH1B2 FP inh = PAFAH1B2 enzyme inhibitors, primary screen, biochemical, fluorescence polarization, human; hit rate 1.2% among 340,000; inhibition, % at 3.39 µM; recombinant PAFAH1B2, FP-rhodamine activity probe; Platelet-activating factor acetylhydrolase IB subunit alpha2 (Homo sapiens), P68402;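 active = inhibition above the mean of all tested compounds plus 3 SD, cut at about 24% in these data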;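 also: 0% = enzyme with DMSO and 100% = wells lacking PAFAH1B2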
# PAFAH2 inh = PAFAH2 enzyme inhibitors, primary screen, biochemical, fluorescence polarization, human; Platelet-activating factor acetylhydrolase 2, cytoplasmic (Homo sapiens), Q99487; recombinant PAFAH2, FP-rhodamine activity probe; inhibition, % at 3.39 µM; hit rate 0.99% among 340,000; AID 492956, 2010;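 active = inhibition above the mean over all tested compounds plus 3 SD, cut at about 30% in these data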;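 also: inhibitors block probe labeling of enzyme so polarization drops; 0% = enzyme with DMSO and 100% = wells lacking PAFAH2 protein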
# ZTA counter = counter-screen for EBNA-1 inhibitors: inhibitors of Epstein-Barr virus ZTA; inhibition, % at 11 µM; ZTA-DNA binding, fluorescence polarization; AID 2234; hit rate 0.15% among 320,000; P03206; in the data active = inhibition above about 33%
# Target sequence (P03206 whole entry, looked up): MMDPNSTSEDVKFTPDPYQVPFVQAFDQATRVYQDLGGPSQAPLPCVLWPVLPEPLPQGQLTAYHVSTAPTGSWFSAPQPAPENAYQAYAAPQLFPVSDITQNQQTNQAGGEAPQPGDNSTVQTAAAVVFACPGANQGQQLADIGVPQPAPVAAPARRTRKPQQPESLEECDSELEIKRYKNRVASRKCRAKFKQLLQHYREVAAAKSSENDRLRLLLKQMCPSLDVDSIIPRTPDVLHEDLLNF
# PAFAH1B3 FP inh = PAFAH1B3 enzyme inhibitors, primary screen, biochemical, fluorescence polarization, human; Platelet-activating factor acetylhydrolase IB subunit alpha1 (Homo sapiens), Q15102; recombinant PAFAH1B3, FP-rhodamine probe; inhibition, % at 3.39 µM; hit rate 0.28% among 340,000; AID 492972, 2010;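 active = inhibition above the screen-wide average of all tested compounds plus 3 SD, cut at about 25% in these data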;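 also: 0% = enzyme with DMSO only and 100% = wells lacking PAFAH1B3 protein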
# Target sequence (Q15102 whole entry, looked up): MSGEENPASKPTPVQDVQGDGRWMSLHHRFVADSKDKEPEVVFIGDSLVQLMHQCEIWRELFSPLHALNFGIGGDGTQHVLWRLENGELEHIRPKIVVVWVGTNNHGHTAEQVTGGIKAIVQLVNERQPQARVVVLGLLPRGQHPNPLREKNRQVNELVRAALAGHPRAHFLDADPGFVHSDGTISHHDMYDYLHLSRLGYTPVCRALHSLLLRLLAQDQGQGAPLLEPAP
# rCAG RNA binder = binders of r(CAG) RNA repeats, primary screen, biochemical, fluorescence; r(CAG) RNA repeat, TO-PRO-1 dye displacement fluorescence; inhibition, % at 3 µM; hit rate 1.3% among 370,000;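 active = inhibition above the plate cutoff, the mean of all test compounds on that plate plus 3 SD, cut at about 35% in these data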;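 also: 0% = DMSO alone and 100% = 100 µM mitoxantrone as full dye displacement; higher means more dye released from RNA so lower well fluorescence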
# An asterisk follows results filed as active; · = no result given; ! = repeats disagree.
SMILES,EBNA-1 inh,PAFAH1B2 FP inh,PAFAH2 inh,ZTA counter,PAFAH1B3 FP inh,rCAG RNA binder
CC(NS(=O)(=O)c1ccc(N)cc1)C1CC2CCC1C2 (stereo unspecified),5,20,-3,21,5,-1
CC(Cl)C(=O)N1CCC(C(=O)NC2CCCc3ccccc32)CC1 (stereo unspecified),·,·,·,·,·,-1
O=C(COC(=O)c1cccc(Cl)c1Cl)NC1CCCC1,-18,0,69*,3,4,-2
CN(C)C1(CN=Cc2cc(Cl)cc([N+](=O)[O-])c2O)CCCCC1,10,8,34*,20,5,34
Cc1noc(NS(=O)(=O)c2ccc(NC(=O)/C=C/c3ccc(Cl)cc3Cl)cc2)c1C,·,·,·,·,·,25
COc1ccc(CNC(=O)COC(=O)/C=C/c2ccco2)cc1,-4,-4,4,-24,0,0
O=C(O)CCN1C(=O)/C(=C\c2ccc(OCc3ccccc3)c(OCc3ccccc3)c2)SC1=S,3,-1,-4,11,4,12
O=C(Nc1ccccc1)Nc1nc2ncccn2c1-c1ccc(F)c(F)c1,·,·,·,·,·,3
Cc1ccc(NC(=O)CCSCCC(=O)Nc2ccc(C)c(C)c2)cc1C,4,29*,-15,-6,-8,7
O=C(Nc1nc2ccccc2[nH]1)C12CC3CC(CC(C3)C1)C2,-13,29*,17,-16,0,-3
O=C1/C(=C/c2ccccn2)SC(=S)N1NS(=O)(=O)c1ccccc1,-3,7,4,12,10,32
COCCCN1C(=O)[C@H](CC(=O)NCc2cccs2)[C@]2(C(=O)OC)CCCCC=C12,·,·,·,·,·,5
CCOC(=O)c1c(C)[nH]c(N=Nc2ccc(C)cc2)c1C,-12,1,2,5,12,7
CC(/C=C1\SC(=O)N(CC(=O)Nc2ccc(O)cc2)C1=O)=C\c1ccccc1,28*,3,-1,7,8,19
O=C(/C=C/c1ccc(F)cc1)NC(=S)NNC(=O)[C@H]1C[C@@H]1c1ccccc1,-16,59*,0,3,4,27
CCCC(C)NC(=O)COC(=O)c1cc(Br)c(Br)s1 (stereo unspecified),6,-1,24,-7,7,-3
Cc1ccc(N(C(=O)Cn2nnc3ccccc32)C(C(=O)NCc2ccccc2)c2ccccn2)cc1 (stereo unspecified),-7,26*,2,-18,-4,-7
O=C(COC(=O)CCS(=O)(=O)c1ccc(Cl)cc1)NCCc1ccc(Cl)cc1Cl,0,26*,-3,-6,-5,-1
CCOC(=O)C1Nc2ccc(Br)cc2C2C=CCC12 (stereo unspecified),3,6,14,24,12,63*
CCN(Cc1ccccc1)c1ccc(/C=N/NS(=O)(=O)c2cccc([N+](=O)[O-])c2)cc1,3,45*,5,14,-4,6
C/C(=N/OC(=O)C1CC1c1ccccc1)c1ccccc1 (stereo unspecified),-2,46*,32*,0,6,-6
NNc1ccc([N+](=O)[O-])c2[nH][nH]c(=O)c12,·,·,·,·,·,42*
N/C(Cc1ccc([N+](=O)[O-])cc1)=N\OC(=O)c1ccc(Br)cc1,7,3,41*,7,6,-2
O=C(C1CCN(S(=O)(=O)c2ccc3[nH]c(=O)oc3c2)CC1)N1CCCN(Cc2ccccc2)CC1,·,·,·,·,·,19
COc1ccc(OC)c(-c2c3cc(O)c(=O)cc-3oc3cc(O)c(O)cc23)c1,20,74*,73*,6,58*,·
SMILES,EBNA-1 inh,PAFAH1B2 FP inh,PAFAH2 inh,ZTA counter,PAFAH1B3 FP inh,rCAG RNA binder
COc1ccc(C2CC(=O)C(c3ccccc3)=CN2Cc2ccccc2)cc1 (stereo unspecified),·,·,·,·,·,5
CCC(=O)Nc1cc(C(=O)OCC(=O)c2ccc(Cl)cc2Cl)ccc1C,0,7,17,-15,11,0
Cc1cccc(-c2cccc3[nH]c4c(c23)CCN2C(=O)[C@H]3[C@H](C)ON(C)[C@H]3C[C@@H]42)c1,·,·,·,·,·,11
O=C(CCc1ccccc1)Nc1nc2nc(-c3ccccc3)cc(=O)n2[nH]1,-9,27*,5,5,12,19
N#Cc1ccc(OC[C@@H](O)CN2CCC(C(O)(c3ccccc3)c3ccccc3)CC2)cc1,·,·,·,·,·,3
Cc1ccc(S(=O)(=O)Oc2ccc(/C=N/N=C3/NC(=O)C(CC(=O)O)S3)cc2)cc1 (stereo unspecified),·,·,·,·,·,31
CCCC(=O)OC12CCCN(C1)/C(=C/c1ccc(OC)cc1)C2 (stereo unspecified),·,·,·,·,·,0
Cc1ccc(CCNC(=O)C2CCCN(S(=O)(=O)c3c(C)nn(C)c3C)C2)cc1 (stereo unspecified),8,29*,-2,-17,10,0
COc1ccc(OC)c(Nc2nnc(C)c(=O)[nH]2)c1,-9,·,·,-10,·,0
Cc1ccc(C(=O)NCC(=O)OCC(=O)NC(C)c2ccccc2)s1 (stereo unspecified),-5,0,7,-16,4,-5
COc1ccccc1C(=O)OCCCN=C1NS(=O)(=O)c2ccccc21,-10,5,2,-2,0,-2
O=C(CSc1ccc(Cl)cc1)NNC(=O)c1cccnc1,11,28*,5,1,1,3
Clc1ccc(SCc2cc(-c3ccccc3)no2)cc1,1,42*,1,-13,4,2
COCc1cc(=O)n2[nH]c(SCc3ccccc3)nc2n1,-1,6,35*,13,-4,1
COc1ccc(OC)c(/C=C/C(=O)OCC(=O)N2CCCCC2)c1,·,6,4,·,9,0
CNCC(O)c1ccc(OC(=O)C(C)(C)C)c(OC(=O)C(C)(C)C)c1 (stereo unspecified),0,27*,0,-2,1,5
COc1cc(OC)c(N(C)S(=O)(=O)c2cccc(C(=O)OCC(=O)NCc3ccco3)c2)cc1Cl,1,4,32*,7,3,8
COC(=O)C1=C(C)N(Cc2cccc(C(F)(F)F)c2)C(=NCc2ccccc2C(F)(F)F)NC1c1cccc(F)c1 (stereo unspecified),·,·,·,·,·,3
CCC1OC23CCCCC2C(C#N)(C(=N)O3)C1(C#N)C#N (stereo unspecified),10,34*,48*,-4,33*,-6
O=C(COC(=O)CC1CCCC1)Nc1ccc(OC(F)F)cc1,11,1,62*,9,3,-2
N#CC1=C(N)N(c2ccc(F)cc2)C2=C(C1c1ccc(O)cc1)S(=O)(=O)CC2 (stereo unspecified),·,-3,-23,·,-10,35*
CCOC(=O)c1ccc(-n2[nH]c(-c3ccccc3)cc2=O)cc1,10,7,14,5,9,49*
